Laboratory results taken from publication PMC6602471.

Each sequence was assayed against RUNX1 (Homo sapiens, UniProt Q01196 1-453) (assay: custom PBM; custom protein-binding microarray; buffer, salt, pH and temperature not stated; high values mean tight binding). Conditions: dsDNA, one strand shown.
RUNX1, sequence (Q01196 whole entry): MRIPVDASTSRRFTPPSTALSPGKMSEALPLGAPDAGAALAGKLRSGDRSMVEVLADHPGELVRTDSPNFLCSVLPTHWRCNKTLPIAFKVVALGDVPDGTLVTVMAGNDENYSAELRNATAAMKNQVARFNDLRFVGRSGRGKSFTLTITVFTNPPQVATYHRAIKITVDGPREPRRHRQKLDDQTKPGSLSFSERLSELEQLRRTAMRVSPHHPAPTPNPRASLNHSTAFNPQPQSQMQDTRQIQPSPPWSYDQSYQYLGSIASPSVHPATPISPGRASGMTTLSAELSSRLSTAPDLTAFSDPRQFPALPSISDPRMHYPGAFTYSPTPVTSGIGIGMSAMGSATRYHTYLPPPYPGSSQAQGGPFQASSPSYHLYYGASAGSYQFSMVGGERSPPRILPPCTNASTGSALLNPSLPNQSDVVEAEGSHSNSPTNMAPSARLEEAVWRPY

Sequence | binding signal
GCATACGGCTGAGGTCAGCCACATACGCACACATACACATACACACATACACATACGCAC | 10.9 log fluorescence intensity
GCGCACATTTCCCGTTAATCATACACGCACACATACACATACACACATACACATACGCAC | 11 log fluorescence intensity
GCGCACATTTCACGTAAATCATACACGCACACATACACATACACACATACACATACGCAC | 10.9 log fluorescence intensity
GCGCACAGTTCCCGTAAATCATACACGCACACATACACATACACACATACACATACGCAC | 10.9 log fluorescence intensity
CGCGCACTCTGTGGTTGCACACATACGCACACATACACATACACACATACACATACGCAC | 11.6 log fluorescence intensity
GCGCACATTTCCCATAAATCATACACGCACACATACACATACACACATACACATACGCAC | 11 log fluorescence intensity
GCGCACATTACCCGTAAATCATACACGCACACATACACATACACACATACACATACGCAC | 10.9 log fluorescence intensity
GCATACCGCTGACGTCAGCCACATACGCACACATACACATACACACATACACATACGCAC | 10.9 log fluorescence intensity
GCGCACTTTTCCCGTAAATCATACACGCACACATACACATACACACATACACATACGCAC | 11 log fluorescence intensity
CGCGCAGTCTGTGGTTGCGCACATACGCACACATACACATACACACATACACATACGCAC | 11.4 log fluorescence intensity
CGCGCACTCTGTGGTTGCCCACATACGCACACATACACATACACACATACACATACGCAC | 11.3 log fluorescence intensity
GCATACGGCTGACGTCAGACACATACGCACACATACACATACACACATACACATACGCAC | 10.9 log fluorescence intensity
GCATACGGCTAACGTCAGCCACATACGCACACATACACATACACACATACACATACGCAC | 11 log fluorescence intensity
CGCGCACTCTGCGGTTGCGCACATACGCACACATACACATACACACATACACATACGCAC | 12.8 log fluorescence intensity
